Among all 16,000 compounds or so, about 2,600 (16%) were called active. Not shown: some 20% with an inconclusive outcome. Not all results are given here. The source holds several records for some structures; these can differ, active in one and inactive in another. Values without a mark were called inactive. Calls follow the shape of the dose curve; as a rule, active = well fitted curve in the direction sought with a large enough effect; inconclusive = small, poorly fitted or top-dose-only effect, or effect the other way; inactive = no such curve, though single readings can be large or run the other way.
The molecules below were run against Cytochrome P450 2D6 (Homo sapiens) (UniProt P10635) (assay: Cytochrome panel assay with activity outcomes). Conditions: recombinant CYP, pro-luciferin dealkylation, luminescence, p450-cyp2d6; series mostly up to 57.1 µM; activity, negative = inhibition: at the top concentration.
% is scaled to controls: 0 for no effect and ±100 for the full control effect.

Chain of Cytochrome P450 2D6 (Homo sapiens) (P10635 whole entry, looked up): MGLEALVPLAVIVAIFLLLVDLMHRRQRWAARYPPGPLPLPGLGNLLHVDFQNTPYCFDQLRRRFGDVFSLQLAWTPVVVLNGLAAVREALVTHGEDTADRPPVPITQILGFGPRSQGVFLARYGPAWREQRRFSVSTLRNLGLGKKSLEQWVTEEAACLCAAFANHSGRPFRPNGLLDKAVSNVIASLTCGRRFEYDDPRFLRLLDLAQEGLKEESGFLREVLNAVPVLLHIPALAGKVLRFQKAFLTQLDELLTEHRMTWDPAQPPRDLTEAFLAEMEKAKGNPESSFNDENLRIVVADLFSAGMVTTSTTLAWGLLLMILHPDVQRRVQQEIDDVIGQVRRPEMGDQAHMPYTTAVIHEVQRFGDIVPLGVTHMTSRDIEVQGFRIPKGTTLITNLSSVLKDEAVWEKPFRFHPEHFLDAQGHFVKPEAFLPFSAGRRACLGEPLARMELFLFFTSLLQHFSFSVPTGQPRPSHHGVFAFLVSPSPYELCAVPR

Structure (SMILES)	activity, negative = inhibition	AC50
CN1CCN2c3ncccc3Cc3ccccc3C2C1 (configuration not stated)		501 nM (active)
O=C(c1ccccc1)N1CCSC1=S	2.21%	
N#Cc1c2n(c3c(=S)nc[nH]c13)CCCCC2	9.17%	
Cc1ccc(N2C(=O)CSC2c2cccnc2)cc1F (configuration not stated)	-6.23%	
CN1CCCC[C@@H]1CCN1c2ccccc2Sc2ccc(S(C)=O)cc21 (some centres not stated)	0.0782% [at 11.4 µM]	100 nM (active)
COC(=O)C(NC(=O)c1ccc(Cl)cc1)(Nc1nc(C)cs1)C(F)(F)F (configuration not stated)	-25.8%	
CS(=O)(=O)N1CCC2(CCN(C(=O)Nc3cccc(C#N)c3)CC2)CC1	-15.7%	
CCOC(=O)N/N=C\c1ccc([N+](=O)[O-])o1	-12.6%	
CC(=O)N1CCc2cc(Br)cc(S(=O)(=O)N3CCN(C(=O)c4ccco4)CC3)c21	11.4%	
Cc1cnn(-c2cc(N/N=C/c3ccccc3)ncn2)c1	6.87%	
CC(C)(C)C1CCC(OCC(O)CN2CCN(c3ccccc3)CC2)CC1 (configuration not stated)		6310 nM (active)
CC(C)CN1CCCC2(CCN(S(=O)(=O)c3ccccc3)CC2)C1	-2.15%	
CC(=O)N1N=C(c2cccc([N+](=O)[O-])c2)OC1c1ccc(Cl)cc1Cl (configuration not stated)	-23.4%	
Nc1nc2c(c(=O)[nH]1)CN(CCCN1CCOCC1)CN2	0.904% [at 11.4 µM]	
Cc1n[nH]c(C)c1S(=O)(=O)N1CCC(C(=O)O)CC1	9.86%	
CC(=O)Nc1sc2c(c1CN1CCN(C)CC1)CCCC2		12600 nM (active)
CC1(C)Cc2c(sc3nc(SCC(=O)NCc4ccccc4)n(-c4ccccc4)c(=O)c23)CS1		3550 nM (active)
CN(C)c1ncc2nc(-c3ccc(F)cc3)c(=O)n(C)c2n1	3.94%	
Cc1ccc(S(=O)(=O)Nc2ccccc2C=O)cc1	-1.56% [at 11.4 µM]	
COc1ccc(-c2nc3cnc(N4CCN(C)CC4)nc3n(CCC#N)c2=O)cc1	4.55%	
CCc1cc2c(=O)[nH]cnc2s1	12.4%	
CN(c1ccc(C(=O)NCc2ccccn2)cc1)S(C)(=O)=O	0.808%	
c1ccc2cc(-c3csnn3)ccc2c1	-25.1%	
CS(=O)(=O)N1CCC[C@@]2(CCN(c3ccncc3)C2)C1	-1.64%	
S=C1SCN(CCN2CCOCC2)CN1Cc1ccccc1		12600 nM (active)
O=C(O)/C=C\C(=O)N1Cc2cc3ccccc3nc2C1	-1.33% [at 11.4 µM]	

Structure (SMILES)	activity, negative = inhibition	AC50
COc1ccc(C(=O)N2CCC3(CC2)CN(C(=O)Nc2cccc(C#N)c2)C3)cc1	2.7%	
COc1ccc(CCNC(=O)c2ccccc2NC(=O)c2ccco2)cc1OC	-17.1%	
COC(Cn1c(C)c(C(C)=O)c(C(C)=O)c1C)OC	17.2%	
COc1ccccc1NC(=O)CN1CCN(C2c3ccccc3-c3ccccc32)CC1		25.1 nM (active)
O=S(=O)(c1ccccc1)N1CCC[C@@]2(CCN(C(c3ccccc3)c3ccccc3)C2)C1		631 nM (active)
Oc1cc(CN2COc3ccccc32)c(O)cc1CNC1CCCCC1	-11.4% [at 11.4 µM]	
NC(=O)c1nn(-c2ccccc2)c(=O)cc1O	7.3%	
O=C(Oc1ccccc1)N1CCC[C@@]2(CCN(c3ccccn3)C2)C1		7940 nM (active)
CC(=O)Nc1ccc(C(=O)NNC(=O)CCc2ccccc2)cc1	0.797%	
COCC(=O)N1CCC2(CCCN(c3ccncc3)C2)CC1	-15.3%	
CC(=O)OC[C@@H]1O[C@H](C/C=N\O[C@@H](C)c2cc(-c3c(C)cc(C)cc3C)no2)C=C[C@@H]1OC(C)=O	-0.786% [at 11.4 µM]	
Cc1nn(C)c(Cl)c1NC(=O)OCc1ccc(Cl)cc1Cl	-12.9%	
COc1ccc2c(c1OC)C(=O)OC2Nc1ncccc1C (configuration not stated)	-10.4%	
COc1ccc2c(c1)nc(SCC(=O)c1ccc(Br)s1)n2C		5010 nM (active)
O=C(NCC1CCCO1)c1cc(-c2ccc(Cl)cc2Cl)on1 (configuration not stated)	-13.5%	
COc1ccc(C(=O)Nc2nc3c(s2)Cc2cc(OC)ccc2-3)cc1	-14.7%	
COc1ccc(N2CC(C(=O)OCC(=O)c3cccc(OC)c3)CC2=O)cc1 (configuration not stated)	-5.52%	
COc1ccc(C(=O)Nc2ccc(Cl)cc2C(=O)NCCN2CCOCC2)cc1		1260 nM (active)
Cc1cc(-c2ccccc2)[nH]c(=O)c1S(=O)(=O)c1ccc(Cl)cc1	-13.2%	
O=C1CC(c2ccc3c(c2)OCO3)CN1 (configuration not stated)	-9.95%	
O=C1C2C3C=CC([C@@H]2C(=O)N1C1CCCCC1)[C@H]1C(=O)N(C2CCCCC2)C(=O)C31 (some centres not stated)	-12.1%	
COc1ccc(C(=O)N/N=C2/C(=O)c3c(C)cc(C)cc3CC2(C)C)cc1	-4.67% [at 11.4 µM]	
O=C(Nc1cccn(Cc2c(Cl)cccc2Cl)c1=O)c1ccc(Cl)cc1Cl	12%	
Cc1cc(NC(=S)Nc2ccccc2)ccc1Br		2000 nM (active)
CC(C)Sc1cc(N2CCCC2)nc(-c2ccc(F)cc2)n1	-3.37%	

— PubChem BioAssay AID1851 (National Center for Advancing Translational Sciences (NCATS), 2009)
